Nrf2 activator = Nrf2 pathway activation; AREc32 ARE-luciferase reporter (MCF7-derived line), luminescence, 24 h; Potency, µM (series often up to 46.1 µM), for the others: at the top dose activation, hits mostly activators; 410,000 compounds, 0.31% hits; also: potency is read from the fitted curve at half-maximal effect; % of control where 0% means no effect; nearly all actives have a fitted effect of over 65% in size
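Steps: seed AREc32_Fluc cells (1000/well, 5% FBS OPTI-MEM); incubate overnight at 37 deg C; add 23 nL compound; incubate 24 hr; add Steady-Glo; hold 30 min RT; read luminescence.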
ALOX12 inh = blocks human arachidonate 12S-lipoxygenase; 580,000 compounds, 1.1% hits; purified 12hLO, xylenol orange hydroperoxide absorbance; Potency, µM (top dose mostly 108 µM), for inactives: at the top dose activity change, negative = inhibition, usual class: inhibitors; P18054; also: potency is read from the fitted curve at half-maximal effect; % is scaled to controls: 0 for no effect and ±100 for the full control effect
Target sequence (P18054 whole entry, looked up): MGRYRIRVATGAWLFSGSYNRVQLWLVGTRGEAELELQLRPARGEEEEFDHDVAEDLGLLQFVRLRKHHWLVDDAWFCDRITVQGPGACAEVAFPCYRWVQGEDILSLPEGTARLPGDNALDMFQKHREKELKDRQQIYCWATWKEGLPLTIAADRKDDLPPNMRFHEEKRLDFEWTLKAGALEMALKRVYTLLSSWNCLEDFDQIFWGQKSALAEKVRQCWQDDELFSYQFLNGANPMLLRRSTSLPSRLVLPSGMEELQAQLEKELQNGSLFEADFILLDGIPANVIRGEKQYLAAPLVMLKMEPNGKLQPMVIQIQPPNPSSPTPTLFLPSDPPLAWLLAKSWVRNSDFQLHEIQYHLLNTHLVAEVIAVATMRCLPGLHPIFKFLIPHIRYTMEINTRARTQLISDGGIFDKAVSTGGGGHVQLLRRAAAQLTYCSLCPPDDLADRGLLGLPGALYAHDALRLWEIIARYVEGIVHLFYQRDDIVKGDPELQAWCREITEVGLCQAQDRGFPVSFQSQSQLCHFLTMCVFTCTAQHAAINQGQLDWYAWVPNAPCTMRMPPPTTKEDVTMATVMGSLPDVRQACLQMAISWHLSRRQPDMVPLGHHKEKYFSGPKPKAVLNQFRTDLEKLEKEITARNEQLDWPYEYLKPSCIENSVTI
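Purified human 12hLO (150 nM final) in 25 mM Hepes, 0.01% Triton X-100, pH 7.0 was preincubated 15 min at room temperature with compound. Then 40 uM arachidonic acid was added, 30 min. Hydroperoxide was read by Fe-XO absorbance ratio 573/405 nm.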
IL2 activator = activates IL-2 in a cell-based reporter assay; activation, % (series mostly up to about 46 µM); 360,000 compounds, 0.065% hits; IL-2 activation reporter assay, cell-based qHTS; stimulated with anti-CD3/CD4/CD28 beads; in transgenic mouse T cells; in the data active = activation above about 50%; inconclusive = mostly about 30% to 49%; also: 0% is about no effect
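Unstimulated transgenic mouse T cells, 750 per well, received compound and, after 60 minutes, anti-CD3/anti-CD4 bead plus anti-CD28 stimulation. EGFP and DsRed were quantified after 18 hours.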
uPA surface inh = cell surface uPA generation inhibition; cell surface uPA generation assay, qHTS; 330,000 compounds, 0.31% hits; Potency, µM (series often up to 38.3 µM), for the others: at the top dose activity change, negative = inhibition, hits mostly inhibitors; active = well fitted inhibition curve with a large enough effect; inconclusive = small, poorly fitted or top-dose-only effect; inactive = no such curve, though single readings can be large or run the other way; tested in mouse RAW 264.7 cells; also: potency is read from the fitted curve at half-maximal effect; % is scaled to controls: 0 for no effect and ±100 for the full control effect; nearly all actives have a fitted effect of over 55% in size
a7 integrin act = integrin-mediated muscular dystrophy alleviation activation; Potency, µM (titrated, usually from 38.3 µM), for the others: at the highest dose activation, actives largely listed as activators; alpha7betagal myoblasts, beta-gal FDG fluorescence, 48 h; 350,000 compounds, 0.064% hits;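 also: potency is read from the fitted curve at half-maximal effect; 100% = response of the positive control SU9516; nearly all actives have a fitted effect of over 60% in size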
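Alpha7betagal+/- myoblasts (passage 13) were plated 16-24 hr, then exposed to compounds (1:260 dilution of DMSO stock) for 48 hours at 37C. After MPER lysis, β-galactosidase reporter activity was read as FDG fluorescence (ex 480/em 540) after 30 minutes.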
An asterisk follows results filed as active; ? = inconclusive; nt = no result shown; ! = repeats disagree; [ ] = dose if it differs, or a comment. Only some compounds are listed: those with a hit (about 1.5% of all), similar ones and a draw of the others. Unless noted, calls follow the shape of the dose curve; as a rule, active = well fitted curve in the direction sought with a large enough effect; inconclusive = small, poorly fitted or top-dose-only effect, or another doubt; inactive = no such curve, though single readings can be large; an effect the other way counts as inactive or inconclusive.

SMILES	Nrf2 activator	ALOX12 inh	IL2 activator	uPA surface inh	a7 integrin act
COc1ccc([C@@H]2C[C@@H](c3ccccc3)Oc3cc(OC)cc(OC)c32)cc1	1%	-9%	0	4%	11%
O=C(CCc1ncc(-c2c(F)cccc2F)o1)N1CCN(c2ccccc2F)CC1	nt	1%	nt	nt	nt
CCc1ccc(C(=O)NC(=S)Nc2ccc(N3CCOCC3)cc2)cc1	0%	22µM*	-3	?	-7%
Cc1ccc(-c2c(C)sc3nc[nH]c(=O)c23)cc1C	2%	14%	0	3%	0%
O=C(Nc1nnc(C2CC2)o1)c1ccc(S(=O)(=O)N2CCCc3ccccc32)cc1	-2%	?	-4	6.3µM*	-9%
COc1ccc(-n2c(SCC(=O)Nc3ccc(Br)cc3)nc(O)cc2=O)cc1	3%	2.2µM*	1	-4%	-7%
O=C1Nc2ccccc2N=C(c2ccccc2)C1Br (configuration not stated)	5%	40µM*	0	0%	-7%
CCc1nnc(NS(=O)(=O)c2ccc(NC(=S)NC(=O)/C=C/c3ccccc3)cc2)s1	4%	22µM*	-2	-4%	-2%
CN1CCN(C(=O)c2cnc(Cc3c[nH]c4ccccc34)c(I)c2)CC1	nt	-4%	nt	nt	nt
CCCn1c(Cn2nnc(-c3ccc(F)cc3)n2)nc2cc(S(=O)(=O)N3CCOCC3)ccc21	nt	3%	nt	nt	nt
CCOC(=O)c1c(C)c(CCC(=O)NCCN2CCCCCC2)c(C)n1C	nt	2%	nt	nt	nt
S=C(Nc1cccc2ccccc12)Nc1cccc2ccccc12	7%	-23%	-1	-5%	1%
O=C(OCc1ncc(-c2ccc(Cl)cc2)o1)c1cccc(F)c1	nt	-17%	nt	nt	nt
N/C(=N\OC(=O)c1cc(Cl)ccc1Cl)c1ccccn1	?	2%	-3	?	-33%
CCCCCNC(=O)C(c1cc2ccccc2o1)n1c(=O)c(-c2ccco2)nc2ccccc21 (configuration not stated)	nt	40µM*	0	nt	nt
COc1cc2c(c(OC)c1OC)-c1c(cc3c(c1OC)OCO3)CC(C)C(C)C2 (configuration not stated)	nt	13%	nt	nt	nt
N/C(=N\OC(=O)c1cccc2ccccc12)c1cccnc1	2µM*	-16%	-2	?	-5%
Cc1ccccc1NC(=O)C1=Cc2sc3c(c2CS1)CCCC3	nt	20µM*	nt	nt	nt
S=C(NCCN1CCOCC1)Nc1cccc(Cl)c1	0%	4%	-2	-4%	6%
O=[N+]([O-])c1ccc(S(=O)(=O)NCC(c2ccco2)N2CCc3ccccc3C2)cc1 (configuration not stated)	0%	14µM*	1	2%	0%
c1ccc(OCCNc2nc(-c3cccnc3)nc3ccccc23)cc1	nt	23%	nt	nt	nt
S=C(NCCSCc1ccc(Cl)c(Cl)c1)Nc1ccccc1	-1%	-40%	3	5%	6%
Cc1ccc(CCN2CCC3(Cc4ccccc4CN([S+](C)(=O)[O-])C3)C2)cc1 (configuration not stated)	nt	7.1µM*	nt	nt	nt
O=C(CNS(=O)(=O)Cc1ccccc1)NNc1ccccc1	-1%	40µM*	0	nt	nt
O=C1C=CC(=O)N1Cc1ccccc1	8%	11%	-1	7.9µM*	nt
SMILES	Nrf2 activator	ALOX12 inh	IL2 activator	uPA surface inh	a7 integrin act
CCCn1nc(C(=O)Nc2nc(C(C)=O)cs2)c2ccccc2c1=O	nt	-38%	nt	nt	nt
O=C(Nc1nc(-c2ccc(Cl)cc2)cs1)NC1CCCCC1	0%[9.22 µM]	50µM*	1	0%	3%
C/C(=N/Nc1ccc(F)cc1F)c1ccccc1Br	nt	50µM*	nt	nt	nt
CC(=O)C1=C(O)C2(C)c3c(O)c(C)c(O)c(C(C)=O)c3OC2CC1=O (configuration not stated)	1%	32µM*	-2	nt	2%
COc1ccc(NC(=O)c2c[nH]n3c(=O)cc(C4CCN(C(=O)OC(C)(C)C)CC4)nc23)cc1Cl	1%	40µM*	0	11%	-18%
Cc1ccc(-c2noc(-c3cccs3)n2)cc1	11µM*	-12%	-1	-21%	-7%
C#CCN(Cc1nc(-c2ccc(OC)c(C)c2OC)oc1C)C1CCCCC1	nt	28%	nt	nt	nt
Cc1c(-c2ccn[nH]2)cnn1C	nt	1%	nt	nt	nt
O=C(NCc1ccccc1)c1ccccc1NS(=O)(=O)c1ccc2[nH]c(=O)[nH]c2c1	nt	6%	nt	nt	nt
C/C(=C\C(=O)c1ccncc1)Nc1ccccc1O	14µM*	-2%	0	-12%	-31%
O=C(NC1CC1)c1cc(-c2ccco2)nc2ccccc12	13µM*	?	1	-2%	1%
O=C(NC(=S)Nc1ccc(S(=O)(=O)N2CCCCC2)cc1)c1cccs1	1%	?	0	-10%	-30%
CCCCNC(=O)c1cc(-c2ccc(OC)cc2OC)nc2ccccc12	nt	44%	nt	nt	nt
COc1cc(C(=O)NCCOc2ccccc2)cc(OC)c1OC	3%	-5%	-2	9%	1%
CC1CCC(C)[S+]1c1cc(O)ccc1O (configuration not stated)	nt	10µM*	nt	nt	nt
CN(Cc1cccc(C(F)(F)F)c1)[S+](=O)([O-])c1cccc(C(F)(F)F)c1	nt	12%	nt	nt	nt
CCc1c(-c2ccccc2)ncn1Cc1cccc(-c2ccccc2)c1	nt	?	-1	nt	nt
COCC(=O)O[C@]1(CCN(C)CCCc2nc3ccccc3[nH]2)CCc2cc(F)ccc2[C@@H]1C(C)C	0%	11µM*!	0	?	nt
Cc1nc(NC(=O)c2ccccc2)sc1-c1csc(Nc2ccc(C(=O)O)cc2)n1	3%	-7%	-3	2%	-15%
COC(=O)c1sc(=S)n(-c2cccc(OC)c2)c1N	nt	13µM*	nt	nt	nt
CS(=O)(=O)Nc1cccc(-c2cncnc2NCc2ccccc2)c1	nt	40µM*	nt	nt	nt
Cc1noc(C)c1-c1nccc(NCCN2CCOCC2)n1	nt	32µM*	nt	nt	nt
Cc1ccc(C(=O)N2C(C(=O)N3CCCC3)COC23CCN(C(=O)c2ccccc2C)CC3)cc1 (configuration not stated)	nt	17%	nt	nt	nt
Cc1ccc(S(=O)(=O)Nc2ccccc2N=Cc2ccc([N+](=O)[O-])cc2[N+](=O)[O-])cc1	14µM*	25µM*	-7	-3%	-46%
c1ccc(-c2nc(NCc3ccco3)c3oc4ccccc4c3n2)cc1	?	7.1µM*	1	nt	1%
CCOc1ccc(C(=O)N(Cc2ccc(F)cc2Cl)c2ccccn2)cc1	nt	7%	nt	nt	nt
COc1ccc(CN2CC[C@@H]3[C@H]2C(=O)NC[C@H](CCC(=O)NCc2ccc(F)cc2)N3C)cc1	nt	10%	nt	nt	nt
COc1ccc(-c2nc3cc(NC(=O)c4ccccc4Cl)ccc3o2)cc1	nt	11%	nt	nt	nt
Cc1cc(NS(=O)(=O)c2ccc(Nc3nc(-c4ccc(C)c(C)c4)cs3)cc2)no1	0%	4.5µM*	-4	0%	12%
COc1cc(NS(=O)(=O)c2ccc(NC(=O)c3ccc(C(C)=O)cc3)cc2)nc(OC)n1	-1%	-24%	nt	nt	nt

From PubChem
